Experimental data published in PubChem BioAssay AID1053197 (The Scripps Research Institute Molecular Screening Center, 2014).
Hit rate of the full screen: of about 370,000 compounds, about 2,600 (0.7%) were called active.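 How the source made its calls: active means inhibition above a cutoff: mean of compounds within the control limits plus 3 SD of those (cut at about 17% in these data); inactive means the rest.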 The entries come from a sample that favours actives as a whole.

The compounds below were run against Sialate O-acetylesterase (Homo sapiens) (UniProt Q9HAT2) (assay: blockers of sialate O-acetylesterase activity-probe labeling – biochemical, fluorescence polarization, FP-Rh probe, 1536-well HTS, primary screen (AID 1053197;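 further: 0% = plate median of compound wells and 100% = probe without SIAE protein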)). Details: SIAE FP-Rh probe binding, at 9.66 µM, stronger effect = higher value.
Chain of Sialate O-acetylesterase (Homo sapiens) (Q9HAT2 whole entry, looked up): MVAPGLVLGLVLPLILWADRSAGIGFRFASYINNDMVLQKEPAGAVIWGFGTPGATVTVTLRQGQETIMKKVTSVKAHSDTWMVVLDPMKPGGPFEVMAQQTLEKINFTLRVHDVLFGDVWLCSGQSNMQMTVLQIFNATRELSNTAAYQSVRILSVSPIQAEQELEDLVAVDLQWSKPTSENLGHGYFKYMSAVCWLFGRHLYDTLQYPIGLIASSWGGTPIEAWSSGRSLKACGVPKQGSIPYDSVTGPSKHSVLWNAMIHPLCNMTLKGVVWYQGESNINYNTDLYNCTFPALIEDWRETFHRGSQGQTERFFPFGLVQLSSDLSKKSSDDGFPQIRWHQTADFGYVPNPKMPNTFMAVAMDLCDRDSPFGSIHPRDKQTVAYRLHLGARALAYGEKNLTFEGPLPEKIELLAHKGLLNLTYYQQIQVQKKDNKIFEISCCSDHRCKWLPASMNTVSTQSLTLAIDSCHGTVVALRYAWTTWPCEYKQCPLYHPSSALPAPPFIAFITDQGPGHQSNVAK

SMILES	inhibition
CCOc1cccc(-c2nnc(SCC(=O)NC3CC3)n2C)c1	-3.03% (inactive)
Cc1ccccc1NC(=O)Cn1nnc(-c2ccccc2F)n1	-1.96% (inactive)
CN(C)c1ccc(NC(=O)NC2CCCCN(Cc3ccc(Cl)cc3)C2=O)cc1 (configuration not stated)	11.1% (inactive)
CCOC(=O)C1CCN(C(=O)C(C)(C)NC(=O)Nc2ccccc2Cl)CC1	-1.25% (inactive)
O=C(Nc1cccc(Cc2ccccc2)c1)Nc1ccc2nc([C@@H]3O[C@H](CO)[C@@H](O)[C@H](O)[C@H]3O)[nH]c2c1	21% (active)
CC(C)(C)OC(=O)NCCc1ccccc1/C=C/S(=O)(=O)NCc1ccc(F)cc1	3.43% (inactive)
CCC(Oc1ccccc1)C(=O)OCC(=O)Nc1c(C)nn(-c2ccccc2)c1C (configuration not stated)	5.85% (inactive)
Cc1ccc(OCC(=O)Nc2ccc(-c3nnc(-c4ccco4)o3)cc2)cc1	32.9% (active)
c1csc(-c2nnc(SCc3nc4ccccc4[nH]3)o2)c1	-0.76% (inactive)
CCc1ccc(/C=N/NC(=O)c2nnn(-c3nonc3N)c2CN2CCc3ccccc32)cc1	-0.3% (inactive)
C[C@@H]1O[C@@H](OC[C@H]2O[C@@H](Oc3c(-c4ccc(O)cc4)oc4cc(O)cc(O)c4c3=O)[C@H](O)[C@@H](O)[C@@H]2O)[C@H](O)[C@H](O)[C@H]1O	19.5% (active)
C[C@H](C(=O)N(C)c1ccccc1)[C@@H](O)c1ccc(Cl)cc1	-3.9% (inactive)
CCOC(=O)[C@]12CCCC3=C1N(CCC3)C(=O)[C@@H](CC(=O)NCC13CC4CC(CC(C4)C1)C3)C2	-1.2% (inactive)
Cc1ccc(S(=O)(=O)N2CCC(C(=O)OCC(=O)N(C)c3ccccc3)CC2)cc1C	-1.79% (inactive)
CCCCCN1CCCCC(NC(=O)C(C)CCC)C1=O (configuration not stated)	-1.97% (inactive)
O=C(NC1CCCC1)C1CSCCS(=O)(=O)N1Cc1ccccc1 (configuration not stated)	-3.54% (inactive)
Nn1c(SCC(=O)Nc2ccc(S(N)(=O)=O)cc2)nnc1-c1n[nH]c2c1CCC2	-5.56% (inactive)
CN(c1ccc(O)cc1)c1nc(-c2cccnc2)cs1	7.08% (inactive)
Nc1ncnc2c1ncn2[C@@H]1O[C@H](C(=O)N2CCCN(Cc3ccccc3F)CC2)[C@@H](O)[C@H]1O	-1.61% (inactive)
CCC(=O)c1c(CC)c2n3c1=CC[C@H]3CC(Br)C=2 (some centres not stated)	-1.56% (inactive)
CC(C)CNC(=O)OCc1cn(Cc2ccc(F)cc2)nn1	-8.33% (inactive)
COc1ccc(-c2cc(C(=O)NC(C(=O)O)C(C)C)c(C)o2)cc1OC (configuration not stated)	-1.04% (inactive)

SMILES	inhibition
COc1ccc(CCNc2nc3ccc(C)cc3n3cnnc23)cc1OC	-5.53% (inactive)
CCOc1ccc(Oc2c(Cl)cnn(-c3ccc(C)cc3)c2=O)cc1	-1.82% (inactive)
Cc1ccccc1CN1CCCCC(NC(=O)Nc2ccccc2F)C1=O (configuration not stated)	1.41% (inactive)
O=C(NN=C1CCC(=NNC(=O)c2cccnc2)CC1)c1cccnc1	20.1% (active)
C=CCN(C(=O)[C@@H](CCCC)[C@@H](O)c1ccc(Cl)cc1)c1ccccc1	-2.75% (inactive)
Cc1ccc(-c2nc(C3CCCN(S(=O)(=O)c4ccc(Br)s4)C3)no2)cc1 (configuration not stated)	3.3% (inactive)
O=C(NCCCc1ccccc1)[C@H](Cc1ccccc1)NC1(C(=O)NCCc2c[nH]c3ccccc23)CCC1	4.77% (inactive)
COC(=O)[C@]12C[C@H](CC(=O)NCCCN3CCCC3=O)C(=O)N(CCc3ccc(OC)c(OC)c3)C1=C[C@H](COCc1ccccc1)O[C@@H]2C	-1.06% (inactive)
O=C(O)Cc1sc(-c2ccccc2)nc1-c1cccs1	23.1% (active)
CCC1C(=O)NCCN1C(=O)c1ccc2nc(Cc3ccc(OC)cc3)oc2c1 (configuration not stated)	-0.21% (inactive)
Oc1ccc(N=Cc2c(O)ccc3ccccc23)cc1	21% (active)
CC(C)N1CCCCC(NC(=O)C(C)(C)C)C1=O (configuration not stated)	-4.73% (inactive)
Cc1ccc(/C=N/NC(=O)c2cc3ccccc3cc2O)o1	21.5% (active)
O=C(CN1CCCc2ccccc21)NCc1ccc(F)cc1	7.37% (inactive)
Oc1ccc(/C=N/N(Cc2ccccc2)c2ccccc2)cc1	19.4% (active)
CC(C)CSc1nnc(-c2cccnc2)n1Cc1ccccc1	0.87% (inactive)
CCCCNC(=O)C[C@H]1C[C@@]2(C(=O)OC)C(=C[C@H](COCc3ccccc3)O[C@@H]2C)N(Cc2ccc(Cl)cc2Cl)C1=O	11.1% (inactive)
CC(C)N1CCCCC(NC(=O)c2ccc3ccccc3c2)C1=O (configuration not stated)	-1.26% (inactive)
O=C(CSc1nc2ccccc2nc1N1CCCCC1)N1CCN(S(=O)(=O)c2cccc([N+](=O)[O-])c2)CC1	1.34% (inactive)
CCN(C(=O)COC(=O)c1cc(S(=O)(=O)N2CCc3ccccc32)ccc1OC)C1CCS(=O)(=O)C1 (configuration not stated)	-1.8% (inactive)
CCOC(=O)CC1=CC(=O)Nc2ccccc2N1	2.76% (inactive)
O=C(CSc1nc2ccccc2n1Cc1ccccc1)NNC(=S)Nc1ccccc1	2.33% (inactive)

SMILES	inhibition
CC(=O)N1CCCN(C2=Nc3ccccc3Sc3ccccc32)CC1	13.5% (inactive)
Oc1ccc(N2CCN(C(=S)NCc3ccccc3)CC2)cc1	10.2% (inactive)
C[C@H]1CCC/C=C/C(=O)c2c(O)cc(O)cc2CC(=O)O1	5.43% (inactive)
NNc1nc2c(Cl)cccc2s1	17.2% (active)
Cc1nc(-c2ccc(F)cc2)c(CC(=O)N(C)CC(=O)Nc2c(C)cccc2C)s1	-6.4% (inactive)
Oc1ccc(C2Nc3cccc4cccc(c34)N2)cc1	58.9% (active)
COc1ccc(C(=O)NNc2cc(C)nc(NNC(=O)c3ccc(OC)cc3)n2)cc1	-3.36% (inactive)
CC(=O)CSc1nnc(CSc2ncccn2)n1C1CCCCC1	23.7% (active)
Cc1nc2ccc(S(=O)(=O)NC(C(=O)N3CCCCCC3)C(C)C)cc2s1 (configuration not stated)	-3.13% (inactive)
COC(=O)C(C)Sc1ccc2nnc(-c3cccc(F)c3)n2n1 (configuration not stated)	24.6% (active)
C[C@H]1[C@H](NC(=O)c2cccc(N(C)C)c2)CC[C@@]23CCCN2C(=O)CCC[C@@H]13	0.13% (inactive)
CN(CCO)c1cccc2c1S(=O)(=O)N(Cc1cn(Cc3ccc(C(F)(F)F)cc3)nn1)Cc1ccccc1O2	-1.94% (inactive)
CCCCNC(=O)C[C@H]1C(=O)N(Cc2ccc(OC)cc2)C2=CCCC[C@@]21C(=O)OCC	-2.41% (inactive)
Oc1ccc(CNc2ccccc2O)cc1	21.1% (active)
CCCCCCN1CCS(=O)(=O)N(Cc2ccc(C(F)(F)F)cc2)C(C(=O)OC)C1 (configuration not stated)	-2.85% (inactive)
Cc1nc(-c2ccc(Cl)cc2)sc1C(=O)NN	17.1% (active)
COC(CNC(=O)[C@H](Cc1ccccc1)NC1(C(=O)NC2CCCCC2)CCCCC1)OC	8.17% (inactive)
O=C1CC(c2ccc3c(c2)OCO3)N=C2N(CC3CC3)C/C(=C/c3ccccc3)N12 (configuration not stated)	6.68% (inactive)
Cc1ccnc(NS(=O)(=O)c2ccc(NC(=O)c3ccc(S(=O)(=O)N4CCOCC4)cc3)cc2)n1	21% (active)
Cc1nc(NC(=O)C(C)(C)C)sc1[N+](=O)[O-]	-3.66% (inactive)
S=C(Nc1ccc(Br)cc1Cl)NC1CCN(Cc2ccccc2)CC1	5.25% (inactive)
Cc1cccc(C)c1NC(=O)COC(=O)c1c(C)nn(-c2ccccc2)c1C	2.02% (inactive)

SMILES	inhibition
O=C(CSc1nc2ccccc2s1)N=Nc1c(O)[nH]c2ccccc12	-11.1% (inactive)
COc1cc(/C=N\Nc2nc(-c3cccs3)c(NC(C)=O)s2)ccc1O	18.3% (active)
O=C(Nc1ccc(Cl)cc1)c1csc([C@@H]2O[C@H](CO)[C@H](O)[C@H](O)[C@H]2O)n1	-0.06% (inactive)
Cc1ccc(NC(=O)Nc2cc(C)nn2-c2ccccc2)cc1	0.39% (inactive)
NC(=O)Cn1cc(/C=N\NS(=O)(=O)c2ccccc2)c2ccccc21	10.5% (inactive)
Nc1ccc2nc3c(=O)[nH]c(=S)[nH]c3nc2c1	31.8% (active)
Cc1[nH]c2ccccc2c1C(=O)CN1CCCC(C)C1 (configuration not stated)	-6.16% (inactive)
CCCCC(=O)NC(c1ccc(OC)c(OC)c1)c1ccc2cccnc2c1O (configuration not stated)	15.1% (inactive)
COC(=O)[C@]12C[C@H](CC(=O)NCC34CC5CC(CC(C5)C3)C4)C(=O)N(Cc3ccc(Cl)cc3Cl)C1=C[C@H](COCc1ccccc1)O[C@@H]2C	-3.29% (inactive)
COC(=O)c1cc(S(=O)(=O)N2CCN(c3ccccc3C)CC2)cn1C	2.1% (inactive)
COc1ccc([C@H]2OC(=O)C[C@H]2C(=O)N2CCN(c3ccccc3F)CC2)cc1OC	-5.68% (inactive)
CCC(=O)Nc1ccc2c(c1)C(=O)N(C)[C@@H]1CC[C@@H](CC(=O)NCCc3ccccc3)O[C@H]1CO2	1.28% (inactive)
COc1ccc(Cc2nc3ccc(C(=O)N4CCC(N(C)C)C4)cc3o2)cc1 (configuration not stated)	18.5% (active)
S=C(NCCCc1cnc[nH]1)NCCCN(Cc1ccc(Cl)c(Cl)c1)c1ccc(Br)cn1	38.7% (active)
O=C1C(=O)N(Cc2ccc(-c3ccsc3)cc2)c2ccc(OC(F)(F)F)cc21	4.4% (inactive)
Nc1cccc(S(=O)(=O)Nc2ccc(SC(F)F)cc2)c1	-5.85% (inactive)
CCSc1nc(O)c(C(c2cccc(OC)c2)c2c(O)nc(SCC)[nH]c2=O)c(=O)[nH]1	-2.73% (inactive)
CCOC(=O)[C@@]12CN(C(=O)OC(C)(C)C)CC=C1N(Cc1ccc(OC)cc1)C(=O)[C@H]2CC(=O)NCc1ccc(OC)c(OC)c1	4.2% (inactive)
O=C(Nc1cc(Cl)cc(Cl)c1)OCCN1CCCC12CCC(c1ccccc1)CC2 (configuration not stated)	-10.1% (inactive)
C[C@H](C(=O)N(C)c1ccccc1)[C@@H](O)c1ccc2ccccc2c1	3.1% (inactive)
O=C(NC1CCC1)c1ccc(C#CC2CC2)cn1	3.02% (inactive)
